Assay outcomes: PubChem, National Center for Advancing Translational Sciences (NCATS)
Shown are actives, neighbours in structure and some others; about 3.2% of the full set was active somewhere.
IL-2 act: IL-2 activation. AID 652025. actives 0.065% (n = 360,000). activation, % (series mostly up to about 46 µM). IL-2 activation reporter assay, cell-based qHTS; stimulated with anti-CD3/CD4/CD28 beads; in transgenic mouse T cells; in the data active = activation above about 50%; inconclusive = mostly about 30% to 49%
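Unstimulated transgenic mouse T cells, 750 per well, received compound and, after 60 minutes, anti-CD3/anti-CD4 bead plus anti-CD28 stimulation. EGFP and DsRed were quantified after 18 hours.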
Nrf2 inh: blocks Nrf2 signaling; A549 ARE-Fluc reporter, luciferase luminescence, 18-24 h; Potency, µM (doses to about 46 µM), most hits filed as inhibitors; actives 2.1% (n = 360,000); AID 504444; note: nearly all actives have a fitted effect of over 60% in size
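Concentration-response testing used A549 ARE_Fluc cells at 5000 cells/well. Following an 18-24 h compound incubation, viability was read by fluorescence (Ex 405/Em 525) and luciferase output by luminescence.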
A549 viability: A549 cytotoxicity, counter-screen for Nrf2 inhibitors; actives 0.16% (n = 390,000); Potency, µM (titrated, usually from 46 µM), actives largely listed as inhibitors; A549 ARE-Fluc cells, CellTiter-Fluor viability, 18-24 h
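A549 ARE-Fluc cells in 5% FBS OPTI-MEM, 5000 cells/well, rested 2 h then exposed to compounds in concentration-response for 18-24 h at 37 °C. Viability by CellTiter-Fluor fluorescence (Ex 405/Em 525) after 30 min; luciferase luminescence (BugLite, 15 min, RT) read afterwards.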
p53 reactivation: restores transcriptional activity of mutant p53; H1299 p53-A138V BP100-luciferase reporter, luminescence, 24 h; Potency, µM (highest dose often 92.2 µM), usual class: activators; actives 0.063% (n = 320,000); note: nearly all actives have a fitted effect of over 45% in size
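p53-null H1299 cells stably carrying temperature-sensitive p53-A138V and a BP100-luciferase reporter were pinned with compounds (4-point, 1:5 series) and held 24 hrs at 37 deg C. Luminescence was read 10 min after detection reagent.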
BRCA1 expr up: increases BRCA1 expression; AID 624202; Potency, µM (series often up to 46.1 µM), usual class: activators; MCF7-BRCA1-FFLuc reporter, luminescence, 48 h; response scale: scaled: vehicle 0%, 10 µM genistein 100%; actives 1.1% (n = 380,000); note: nearly all actives have a fitted effect of over 80% in size
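Reporter cells (MCF7, BRCA1 promoter-firefly luciferase) received library compounds across a concentration series for 48 h. End-point luminescence was measured and concentration-effect curves derived after normalization.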
Nrf2 activator: activators of Nrf2 (ARE) signaling; AREc32 ARE-luciferase reporter (MCF7-derived line), luminescence, 24 h; Potency, µM (titrated, usually from 46.1 µM), actives largely listed as activators; actives 0.31% (n = 410,000); note: nearly all actives have a fitted effect of over 65% in size
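Reporter line AREc32 (ARE-Fluc), seeded overnight in OPTI-MEM with 5% FBS; compound pin-transferred, 24 hr at 37 deg C, 5% CO2; luminescent read-out.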
Large screens that a line does not name were inactive; ! = not active in a repeat. Unless noted, calls come from the whole dose curve; as a rule, active = well fitted curve in the direction sought with a large enough effect; inconclusive = small, poorly fitted or top-dose-only effect, or another doubt; inactive = no such curve, though single readings can be large; an effect the other way counts as inactive or inconclusive.

CC1CCc2nc3ccccc3c(C(=O)OCC(=O)NC3CCS(=O)(=O)C3)c2C1 (configuration not stated)	none
Cc1cccc(C)c1NC(=S)NCCSc1ccc(Cl)cc1	Nrf2 inh 26µM, A549 viability inconclusive
Cc1ccc2c(c1)N(C)/C(=C/c1cccc[n+]1C)S2	Nrf2 inh 6.51µM, A549 viability inconclusive
CN(C)C(=S)Nc1nc2ccccc2s1	Nrf2 inh inconclusive, BRCA1 expr up 3.5µM
O=C(NNc1ccccc1F)c1sccc1Cl	none (no result: IL-2 act, p53 reactivation, Nrf2 activator)
CC12CCC=CC1C(c1ccc(C(F)(F)F)cc1)N(Cc1ccccc1)C2=O (configuration not stated)	none (no result: IL-2 act, p53 reactivation, BRCA1 expr up, Nrf2 activator)
O=C(NCCc1cn2ccccc2n1)c1cc(COc2ccc3ncccc3c2)on1	Nrf2 inh 16.4µM, A549 viability inconclusive
O=S(=O)(Nc1ccc(-c2ccc(N3CCCC3)nn2)cc1)c1cccc(C(F)(F)F)c1	A549 viability inconclusive (no result: IL-2 act, Nrf2 inh, p53 reactivation, BRCA1 expr up)
COc1ccc(NC(=O)c2cn(-c3ccccc3)nc2-c2cc3ccccc3o2)cc1	none
COc1cc(OC)c(OC)cc1/C=C1\CC(C)C/C(=C\c2cc(OC)c(OC)cc2OC)C1=O (configuration not stated)	Nrf2 inh inconclusive, A549 viability inconclusive
COc1ccc(C=C2CCc3ccccc3C2=O)cc1	none (no result: Nrf2 inh, A549 viability, p53 reactivation)
COc1cc(/C=C2/CCc3ccccc3C2=O)cc(OC)c1OC	Nrf2 inh 14.6µM, p53 reactivation inconclusive, Nrf2 activator inconclusive
N/C(=N\OC(=O)N1CCOCC1)c1ccc(Br)cc1	Nrf2 inh inconclusive, A549 viability 13µM
COC(=O)C1=C[C@@H](C(=O)OC)[C@@H]2C3=C(C(=O)[C@@]2(CC(C)C)NC(=O)c2ccccc2)[C@H](C)n2c(=O)n(-c4ccccc4)c(=O)n2[C@@H]3C1	none (no result: IL-2 act, p53 reactivation, BRCA1 expr up, Nrf2 activator)
COc1ccccc1NC(=O)Nc1nc2ccc(S(N)(=O)=O)cc2s1	Nrf2 inh inconclusive, BRCA1 expr up 4µM
c1coc(CNc2nc[n+]3c4c2ncn4CC3)c1	none (no result: IL-2 act, p53 reactivation, Nrf2 activator)
COc1cccc(C2c3c(ncn(-c4ccccc4OC)c3=N)Oc3ccc4ccccc4c32)c1 (configuration not stated)	A549 viability inconclusive (no result: IL-2 act, p53 reactivation, BRCA1 expr up, Nrf2 activator)
Cc1cc(C)cc(NS(=O)(=O)c2ccc3[nH]cc(C(=O)NCc4ccco4)c(=O)c3c2)c1	Nrf2 inh 16µM
COC(=O)C1=C(C)NC2=C(C(=O)CCC2)C1c1cn(Cc2ccc(Cl)cc2Cl)nc1-c1ccccc1 (configuration not stated)	Nrf2 inh 25.9µM, A549 viability inconclusive
Cc1ccc(NC(=O)Cn2cc(C(F)(F)F)cc(Cl)c2=O)cc1S(=O)(=O)N1CCCCC1	Nrf2 inh 23µM
Cc1cccc(NC(=O)Cn2c(=O)n(CCC(=O)N3CCc4ccccc4C3)c(=O)c3ccccc32)c1	none (no result: IL-2 act, p53 reactivation)
CC(=O)c1c(C)[nH]c(C(=O)COc2cc(C)ccc2C(C)C)c1C	Nrf2 inh 7.3µM
CCSC(=O)N1CCN(/[N+]([O-])=N/Oc2ccc([N+](=O)[O-])cc2[N+](=O)[O-])CC1	none (no result: IL-2 act, Nrf2 inh, A549 viability, p53 reactivation, Nrf2 activator)
CS(=O)(=O)N(Cc1ccc(Cl)cc1)c1ccc(C(=O)Nc2cccnc2)cc1	Nrf2 inh 16µM
CCOC(=O)C1=C(COC(=O)c2cccc(N(C)C)c2)NC(=O)NC1C (configuration not stated)	BRCA1 expr up 4.5µM
Cc1ccc(NC(=O)Nc2cccnc2)cc1NC(=O)Nc1cccnc1	Nrf2 inh 18µM
Cc1cc[n+](CC(=O)c2ccc(NC(=O)c3ccccc3)cc2)c2ccccc12	Nrf2 inh inconclusive
Cc1nn2c(SCC(=O)c3cccs3)cc(C(C)(C)C)nc2c1-c1ccccc1	Nrf2 inh 20.6µM, A549 viability inconclusive
CC(=O)Oc1c(C)cc(Cl)cc1C(=O)Nc1ccc([N+](=O)[O-])cc1Cl	Nrf2 inh 1.6µM, A549 viability 2.6µM, p53 reactivation inconclusive
O=C(NCc1cccnc1)/C(=C/c1ccc(-c2cccc(Cl)c2)o1)S(=O)(=O)c1ccccc1	Nrf2 activator inconclusive
Cc1ccc(S(=O)(=O)N2CCOCC2)cc1NC(=O)COC(=O)c1ccco1	IL-2 act 81 (no result: Nrf2 inh, A549 viability, p53 reactivation)
O=C(NCCc1ccc(Cl)cc1)c1cnc2n(c1=O)CCS2	p53 reactivation inconclusive, BRCA1 expr up inconclusive
COc1ccc(-c2noc(CSc3ccccc3)n2)cc1OC	Nrf2 inh inconclusive, p53 reactivation inconclusive, BRCA1 expr up 11µM
CC1CCN(c2nc3nonc3nc2Nc2ccc(F)cc2)CC1	Nrf2 inh 9.2µM, A549 viability inconclusive
CCOC(=O)Cc1c(Sc2ccccc2)c2ccccc2n1C	Nrf2 inh 23µM
COC(=O)c1c(NC(=O)C2COc3ccccc3O2)sc2c1CCN(C(C)=O)C2 (configuration not stated)	Nrf2 inh 21µM, A549 viability inconclusive
O=C(CCN1CCOCC1)c1ccc2c(c1)OCCO2	Nrf2 activator inconclusive
O=c1c2cn[nH]c2nc(SCc2cccc(Br)c2)n1-c1ccc(Cl)cc1	none (no result: IL-2 act, Nrf2 inh, p53 reactivation, BRCA1 expr up)
COc1ccc(C2Nc3ccccc3C(=O)N2Cc2ccco2)cc1COc1ccccc1 (configuration not stated)	none (no result: IL-2 act, p53 reactivation, BRCA1 expr up, Nrf2 activator)
O=C(CN1C(=O)NC2(CCCCC2)C1=O)Nc1ccc2c(c1)OCCCO2	Nrf2 inh inconclusive, BRCA1 expr up 5µM (no result: p53 reactivation)
O=C(CN1CCCC1)Nc1ccccc1C(=O)c1ccccc1	none
CC(=O)Nc1ccc(OCC(O)Cn2c(C(C)C)nc3ccccc32)cc1 (configuration not stated)	IL-2 act 72
CC(C)CCNC(=O)c1cc(-c2ccco2)nc2ccccc12	Nrf2 activator inconclusive
CN(C)C(=O)c1ccc(NC(=O)COC(=O)C2(c3ccccc3)CCCC2)cc1	Nrf2 inh 16µM
Cc1ccc(N2CC(NC(=O)/C=C\c3ccc4c(c3)OCO4)CC2=O)cc1 (configuration not stated)	none (no result: IL-2 act, Nrf2 inh, p53 reactivation, BRCA1 expr up)
CC(C)c1ccc(NS(=O)(=O)c2ccc3[nH]cc(C(=O)NC4CCCCC4)c(=O)c3c2)cc1	none (no result: IL-2 act, p53 reactivation, BRCA1 expr up)
CCOC(=O)c1noc2ncn(CC(=O)Nc3ccc(OC)c(Cl)c3)c(=O)c12	none (no result: IL-2 act, Nrf2 inh, p53 reactivation)
Cc1cc(C(=O)O)ccc1-n1c(C)cc(/C=C2\SC(=O)NC2=O)c1C	none
Cn1c(NC(=O)C[n+]2cc(-c3ccc(F)cc3)n3c2CCC3)cc(=O)n(C)c1=O	none
COC(=O)c1ccccc1NC(=O)COc1ccccc1C(=O)Nc1ccccc1	none (no result: IL-2 act, Nrf2 inh, A549 viability, p53 reactivation, Nrf2 activator)
Cc1ccc(C)c(S(=O)(=O)NCc2ccc(C(=O)N3CCC(Cc4ccccc4)CC3)cc2)c1	Nrf2 inh 16µM
COc1ccc(-c2cn3c(n2)sc2cc(C(=O)NC(C)C45CC6CC(CC(C6)C4)C5)ccc23)cc1 (configuration not stated)	none (no result: IL-2 act, p53 reactivation, BRCA1 expr up)
COc1ccc(-n2ncc(C(=O)NCc3ccc4c(c3)OCO4)c2C2CCN(C(=O)OC(C)(C)C)CC2)cc1	Nrf2 inh 16µM (no result: IL-2 act, p53 reactivation, BRCA1 expr up)
O=C(CSc1nccn1-c1ccc(Cl)cc1)Nc1nc2ccccc2s1	none (no result: IL-2 act, Nrf2 inh, p53 reactivation, BRCA1 expr up)
